# The campaign covered roughly 370,000 compounds. About 4,700 (1.3%) were called active. The sample holds actives, similar compounds and a random draw of the others, so the mix is not that of the screen.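 The calls were made as follows: active = inhibition above the plate cutoff, the mean of all test compounds on that plate plus 3 SD (cut at about 35% in these data); inactive = the rest.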
# Assay: small molecules binding CAG repeat RNA – biochemical, fluorescence, primary screen (AID 651821);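 also: 0% = DMSO alone and 100% = 100 µM mitoxantrone as full dye displacement; higher means more dye released from RNA so lower well fluorescence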
# Conditions: r(CAG) RNA repeat, TO-PRO-1 dye displacement fluorescence; at 3 µM; stronger effect = higher value
row,SMILES,inhibition
1,CC(Oc1cccc(Cl)c1)C(=O)Nc1ccc(S(=O)(=O)Nc2ncccn2)cc1 (centres undefined),8.9% (inactive)
2,Nc1ccn([C@@H]2O[C@H](C(=O)N[C@H]3CCCCNC3=O)[C@@H](O)[C@H]2O)c(=O)n1,-0.39% (inactive)
3,Cc1ccc(NC(=O)N2c3ccccc3SC2c2ccco2)c(C)c1 (centres undefined),5.91% (inactive)
4,O=C(NS(=O)(=O)c1cccs1)[C@H]1O[C@@H](n2ccc(=O)[nH]c2=O)[C@H](O)[C@@H]1O,1.16% (inactive)
5,O=S1(=O)c2c(NCc3ccco3)cccc2Oc2ccccc2CN1Cc1cn(Cc2cccc(C(F)(F)F)c2)nn1,13.6% (inactive)
6,COCC(=O)Nc1cc(C(=O)OC)cc(C(=O)OC)c1,-0.01% (inactive)
7,O=C(C1CCN(S(=O)(=O)c2ccccc2)CC1)N1CCN(C2CCCCC2)CC1,2.76% (inactive)
8,COc1ccc(S(=O)(=O)Nc2cc(C)on2)cc1NC(C)=O,3.85% (inactive)
9,CC(=O)Nc1ccc(S(=O)(=O)Nc2ccc(-c3ccc4nnc(C)n4n3)cc2)cc1,6.21% (inactive)
10,CSc1nsc(NC(=O)Nc2ccccc2)n1,38.9% (active)
11,O=C(COc1ccccc1Cl)Nc1ccc(C(=O)c2ccc(C(=O)O)cc2)cc1,41.2% (active)
12,CSc1nnc(NC(=O)c2nc(S(=O)(=O)Cc3ccc(C)cc3)ncc2Cl)s1,42.9% (active)
13,Cc1ccc(C)c(CN2CCC(CNC(=O)C3CCCN(c4ncnc5c4nc4n5CCCCC4)C3)CC2)c1 (centres undefined),-1.34% (inactive)
14,CC1(C(=O)NS(=O)(=O)c2ccccc2)CCN1C(=O)C/C=C/c1ccccc1 (centres undefined),7.12% (inactive)
15,COc1ccc(CN2C(=O)C(C)S/C2=N/N=C/c2ccco2)cc1 (centres undefined),0.84% (inactive)
16,Cc1cc(C(=O)OCC(=O)Nc2nccs2)c2ccccc2n1,6.91% (inactive)
17,COc1ccc(C(=O)/C=C/c2ccc(-c3ccccc3)cc2)cc1CSCC(=O)O,63.2% (active)
18,COc1ccc(Cn2cc(COC(=O)N(C)Cc3ccccc3)nn2)cc1,-0.97% (inactive)
19,CCCC[C@H](C(=O)N(CC)c1ccccc1)[C@@H](O)c1ccc2ccccc2c1,4.92% (inactive)
20,CC(=O)c1c(C)[nH]c(C(=O)OCC(=O)Nc2sc3c(c2C#N)CCCC3)c1C,19.6% (inactive)
21,Cc1cc(NS(=O)(=O)c2ccc(NC(=O)CSc3nnc(SCc4ccc(F)cc4)s3)cc2)nc(C)n1,43.9% (active)
22,O=S1(=O)c2ccc(Br)cc2OC[C@H](Cc2ccccc2)N1Cc1cn(Cc2ccccc2)nn1,9.1% (inactive)
23,COc1cccc2sc(NNC(=O)c3nc4ccccc4s3)nc12,62.5% (active)
24,CCCCN1C(=O)C(=O)N(CC(=O)Nc2cccc(C(C)=O)c2)C1=O,4.35% (inactive)
25,CCN(CC)S(=O)(=O)c1ccc(Cl)c(C(=O)NC(C)C(c2cccs2)N2CCCC2)c1 (centres undefined),-3.47% (inactive)
26,O=c1ccc2c(-c3ccccc3S(=O)(=O)O)c3ccc(O)c(O)c3oc-2c1O,66.8% (active)
27,COc1ccc(OCC(=O)Nc2nnc(-c3ccco3)s2)cc1,35.6% (active)

row,SMILES,inhibition
1,COC(=O)c1cc2c(c3c4cc(F)ccc4n(S(=O)(=O)c4ccccc4)c13)C(=O)N(Cc1ccccc1OC)C2,16.2% (inactive)
2,N#Cc1cccc(C(=O)NCC2CCN(C(=O)C(=O)c3cc4ccccc4o3)CC2)c1,2.89% (inactive)
3,CCc1ccc(OC(C)C(=O)Nc2ccc(S(=O)(=O)Nc3cc(C)on3)cc2)cc1 (centres undefined),36.2% (active)
4,COc1ccc(S(=O)(=O)N(CC(=O)N/N=C/c2ccc(C(=O)O)cc2)Cc2ccccc2)cc1OC,25.2% (inactive)
5,Cc1ccc(F)c(S(=O)(=O)NC(=O)C2(C)CCN2C(=O)CCc2cccs2)c1 (centres undefined),3.47% (inactive)
6,COC(=O)C1=C(C)N(Cc2ccc(F)cc2)C(=S)NC1c1cccc(Cl)c1 (centres undefined),3.4% (inactive)
7,Cc1ccccc1S(=O)(=O)NC(=O)C1(C)CCN1C(=O)C1(c2ccc(Cl)cc2)CC1 (centres undefined),33.6% (inactive)
8,Cc1ccccc1C(=O)N[C@H](C(=O)N1CCC[C@H]1C(=O)NCc1ccccc1)C(C)C,0.37% (inactive)
9,N#CCC(=O)Nc1ccc(C(=O)OCC(=O)Nc2sc3c(c2C#N)CCCC3)cc1,37.6% (active)
10,C=CCN1C(=O)[C@H](CC(=O)NCCCN2CCCC2=O)[C@@]2(C(=O)OCC)CCCC=C12,1.48% (inactive)
11,O=C(N/N=C/c1sc(N2CCCCC2)nc1-c1cccs1)c1cccnc1,5.88% (inactive)
12,O=C(C1CCCN1S(=O)(=O)c1ccccc1)N1CCc2ccccc2C1 (centres undefined),0.6% (inactive)
13,COCCNC(=O)Nc1ccc2nc(-c3ccco3)c(-c3ccco3)nc2c1,69.7% (active)
14,Cc1ccc(CNC(=O)C2CCN(S(=O)(=O)c3ccc4nc5c(c(C(=O)O)c4c3)CC(C)CC5)CC2)cc1 (centres undefined),51.8% (active)
15,C=CCN=C1NC(c2ccccc2)C(C(=O)OC)=C(C)N1Cc1ccc(C(F)(F)F)cc1 (centres undefined),8.06% (inactive)
16,O=C(c1ccccc1)c1ccc(-c2ccccc2C(=O)NC2CCCCN(Cc3ccc(Cl)cc3)C2=O)cc1 (centres undefined),12.5% (inactive)
17,COc1ccccc1C1CC(=O)n2c(nc(-c3ccccc3)c2-c2ccccc2)S1 (centres undefined),9.44% (inactive)
18,CC(C)[C@@H](C)/C=C/[C@@H](C)[C@H]1CC[C@@H]2[C@]1(C)CCC1[C@]23C=C[C@]2(C[C@@H](O)CC[C@]12C)N(c1ccc([N+](=O)[O-])cn1)O3 (some centres undefined),27.1% (inactive)
19,CCOc1ccc(N(CC(=O)Nc2c(C)n(C)n(-c3ccccc3)c2=O)S(=O)(=O)c2ccc(Cl)s2)cc1,1.32% (inactive)
20,COC(=O)c1cc(S(=O)(=O)N2CCN(C(=O)C3CCCO3)CC2)cn1C (centres undefined),1.73% (inactive)
21,CCOc1cc(/C=C(/C#N)c2ccc(Cl)cc2)cc(Cl)c1OCC(=O)O,16.7% (inactive)
22,CCS(=O)(=O)c1ccc(C(=O)NC)c(Cl)c1Cl,-0.44% (inactive)
23,Cc1ccc(C(=O)N(Cc2ccccn2)CC2CCCO2)cc1 (centres undefined),-0.73% (inactive)
24,COc1cccc(Cn2cc(COC(=O)Nc3ccc(F)cc3)nn2)c1,0.76% (inactive)
25,COc1ccc(C(=O)Nc2cccc(/C=C(/CCC(=O)O)c3nc4ccccc4s3)c2)cc1,71.7% (active)
26,CC1(C(=O)NS(=O)(=O)Cc2cccc(Cl)c2)CCN1C(=O)Cc1ccccc1 (centres undefined),12.6% (inactive)
27,COc1ccc(NC(=O)N(C)C[C@@H]2OCCCC[C@@H](C)Oc3ccc(NC(=O)NC4CCCCC4)cc3C(=O)N([C@H](C)CO)C[C@@H]2C)cc1,10% (inactive)

# Source: PubChem BioAssay AID651821 (The Scripps Research Institute Molecular Screening Center, 2012)
